PubChem BioAssay (NCATS)
Records with an inconclusive call do not appear. Where a call stands in place of a potency, no number is given. Unmarked numbers belong to inactive results. Calls of active or inactive are those of the source. Calls follow the shape of the dose curve; as a rule, active = well fitted inhibition curve with a large enough effect; inconclusive = small, poorly fitted or top-dose-only effect; inactive = flat fitted curve, though single readings scatter. Square brackets hold non-standard residues; d marks the D form. Peptide text beside a SMILES is read from it. Orn = NCCC[CH](N)C(=O)O

Columns and labels:
[1] = molecular target: Ubiquitin carboxyl-terminal hydrolase 1 (Homo sapiens) (UniProt O94782); experiment: Inhibitors of USP1/UAF1: Pilot qHTS (AID 504865); also: nearly all actives have a fitted effect of over 35% in size
Outline: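 USP1/UAF1 complex at 1 nM preincubated 15 min at room temperature with compound, then Ub-Rho substrate added at 150 nM final. Fluorescence (480/540 nm) read kinetically in 50 mM HEPES pH 7.8, 0.5 mM EDTA, 1 mM TCEP, 0.1 mg/ml BSA, 0.01% Tween-20.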

[2] = molecular target: Luciferin 4-monooxygenase (Photinus pyralis) (UniProt P08659); experiment: Biochemical firefly luciferase enzyme assay for NPC (AID 624030); also: nearly all actives have a fitted effect of over 70% in size
Outline: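 Purified P. pyralis luciferase at 10 nM in 50 mM Tris Acetate (final), luminescence read within 5 minutes of enzyme addition to compounds. Activity normalised to PTC124 versus DMSO; concentration-response curves classed by r2, magnitude and activity.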

[3] = qHTS profiling for inhibitors of Plasmodium falciparum proliferation (AID 504749); as to all read-outs here: nearly all actives have a fitted effect of over 60% in size; settings: P. falciparum in erythrocytes, SYBR Green DNA, 72 h; for activity, negative = inhibition: at 28.7 µM (top of the series)
Outline: (§1)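 P. falciparum-infected erythrocytes (0.3% parasitemia, 2.5% hematocrit) incubated with compound 72 h at 37 C, 5% CO2. Parasite DNA detected by SYBR Green after lysis, overnight at room temperature; normalised to 0.29 uM artemisinin and DMSO.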

[4] = test system: ATS189; experiment: as above; settings: P. falciparum in erythrocytes, SYBR Green DNA, 72 h; series mostly up to 28.7 µM
Outline: as §1

[5] = test system: CP185; experiment: as above; settings: P. falciparum in erythrocytes, SYBR Green DNA, 72 h; series mostly up to 28.7 µM
Outline: as §1

[6] = test system: CP201; experiment: as above; settings: P. falciparum in erythrocytes, SYBR Green DNA, 72 h; series mostly up to 28.7 µM
Outline: as §1

[7] = test system: CP238; experiment: as above; settings: P. falciparum in erythrocytes, SYBR Green DNA, 72 h; series mostly up to 28.7 µM
Outline: as §1

[8] = test system: CP252; experiment: as above; settings: P. falciparum in erythrocytes, SYBR Green DNA, 72 h; series mostly up to 28.7 µM
Outline: as §1

[9] = test system: CP265; experiment: as above; settings: P. falciparum in erythrocytes, SYBR Green DNA, 72 h; series mostly up to 28.7 µM
Outline: as §1

[10] = test system: CP286; experiment: as above; settings: P. falciparum in erythrocytes, SYBR Green DNA, 72 h; series mostly up to 28.7 µM
Outline: as §1

[11] = test system: CP305; experiment: as above; settings: P. falciparum in erythrocytes, SYBR Green DNA, 72 h; series mostly up to 28.7 µM
Outline: as §1

[12] = test system: CP325; experiment: as above; settings: P. falciparum in erythrocytes, SYBR Green DNA, 72 h; series mostly up to 28.7 µM
Outline: as §1

[13] = test system: FAB9; experiment: as above; settings: P. falciparum in erythrocytes, SYBR Green DNA, 72 h; series mostly up to 28.7 µM
Outline: as §1

[14] = test system: PC15; experiment: as above; settings: P. falciparum in erythrocytes, SYBR Green DNA, 72 h; series mostly up to 28.7 µM
Outline: as §1

[15] = test system: PC49; experiment: as above; settings: P. falciparum in erythrocytes, SYBR Green DNA, 72 h; series mostly up to 28.7 µM
Outline: as §1
Potency is read from the fitted curve at half-maximal effect.

Chain of Ubiquitin carboxyl-terminal hydrolase 1 (Homo sapiens) (O94782 whole entry, looked up): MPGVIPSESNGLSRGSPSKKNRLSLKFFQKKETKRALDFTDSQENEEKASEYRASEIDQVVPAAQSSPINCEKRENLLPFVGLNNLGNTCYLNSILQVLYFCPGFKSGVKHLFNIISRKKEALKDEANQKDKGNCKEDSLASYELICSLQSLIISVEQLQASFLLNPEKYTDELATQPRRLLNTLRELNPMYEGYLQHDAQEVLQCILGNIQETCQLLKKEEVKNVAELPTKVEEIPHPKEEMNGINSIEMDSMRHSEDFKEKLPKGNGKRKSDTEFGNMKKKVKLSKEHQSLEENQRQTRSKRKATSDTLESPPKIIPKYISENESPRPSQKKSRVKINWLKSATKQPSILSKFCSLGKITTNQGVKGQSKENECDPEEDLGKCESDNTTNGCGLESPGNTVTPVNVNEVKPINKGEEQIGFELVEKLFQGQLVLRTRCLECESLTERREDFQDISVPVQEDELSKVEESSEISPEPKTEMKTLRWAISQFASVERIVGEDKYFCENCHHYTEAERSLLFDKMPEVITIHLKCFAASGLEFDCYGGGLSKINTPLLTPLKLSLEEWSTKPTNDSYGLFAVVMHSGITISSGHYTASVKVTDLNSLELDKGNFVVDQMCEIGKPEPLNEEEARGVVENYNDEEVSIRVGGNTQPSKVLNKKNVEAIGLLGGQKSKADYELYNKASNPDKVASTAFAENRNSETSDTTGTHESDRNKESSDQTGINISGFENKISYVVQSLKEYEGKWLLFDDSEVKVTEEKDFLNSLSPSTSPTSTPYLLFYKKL
Chain of Luciferin 4-monooxygenase (Photinus pyralis) (P08659 whole entry, looked up): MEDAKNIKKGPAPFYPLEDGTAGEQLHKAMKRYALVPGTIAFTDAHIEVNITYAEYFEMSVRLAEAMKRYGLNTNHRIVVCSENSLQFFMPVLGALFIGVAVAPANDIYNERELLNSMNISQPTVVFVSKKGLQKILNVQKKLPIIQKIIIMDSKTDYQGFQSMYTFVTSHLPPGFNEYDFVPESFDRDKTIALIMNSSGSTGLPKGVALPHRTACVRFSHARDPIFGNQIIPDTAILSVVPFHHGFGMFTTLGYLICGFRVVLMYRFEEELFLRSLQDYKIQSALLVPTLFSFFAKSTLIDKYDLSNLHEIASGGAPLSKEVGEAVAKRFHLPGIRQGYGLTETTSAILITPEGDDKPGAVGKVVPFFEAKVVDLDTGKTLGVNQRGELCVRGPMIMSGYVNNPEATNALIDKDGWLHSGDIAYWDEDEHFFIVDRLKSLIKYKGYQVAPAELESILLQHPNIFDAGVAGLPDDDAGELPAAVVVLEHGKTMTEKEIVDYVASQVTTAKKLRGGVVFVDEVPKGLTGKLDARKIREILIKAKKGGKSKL

SMILES	Potency [1]	Potency [2]	activity, negative = inhibition ([3]; parasite line A) [%]	activity, negative = inhibition ([3]; parasite line B) [%]	Potency [4]	Potency [5]	Potency [6]	Potency [7]	Potency [8]	Potency [9]	Potency [10]	Potency [11]	Potency [12]	Potency [13]	Potency [14]	Potency [15]	Potency ([3]; parasite line A)	Potency ([3]; parasite line B)
CCC(Oc1ccccc1)C(=O)NC1C(=O)N2C1SC(C)(C)C2C(=O)O (centres undefined)	inactive	inactive	-3.05	10.5	inactive	inactive	inactive	inactive	inactive	inactive	inactive	inactive	inactive	inactive	inactive	inactive	–	–
O=C(/C=C/c1ccccc1)c1cccs1	inactive	–	–	–	–	–	–	–	–	–	–	–	–	–	–	–	–	–
CC(C)CC1NC(=O)C(CCCN)NC(=O)C(C(C)C)NC(=O)C2CCCN2C(=O)C(Cc2ccccc2)NC(=O)C(CC(C)C)NC(=O)C(CCCN)NC(=O)C(C(C)C)NC(=O)C2CCCN2C(=O)C(Cc2ccccc2)NC1=O (centres undefined) (cyclo(FPV[Orn]LFPV[Orn]L); configuration not given here)	inactive	inactive	–	–	2.2 nM (active)	2.8 nM (active)	3.4 nM (active)	1.6 nM (active)	1.3 nM (active)	1.1 nM (active)	0.8 nM (active)	1.9 nM (active)	1.1 nM (active)	10 nM (active)	5.6 nM (active)	7.1 nM (active)	1.3 nM (active)	1.3 nM (active)
CC(C)C(NC(=O)C(CC(=O)O)NC(=O)C(CCCCN)NC(=O)C(N)CCCN=C(N)N)C(=O)NC(Cc1ccc(O)cc1)C(=O)O (centres undefined) (H-RKDVY-OH; configuration not given here)	inactive	inactive	0.811	3.22	inactive	inactive	inactive	inactive	inactive	inactive	inactive	inactive	inactive	inactive	inactive	inactive	–	–
C=CC1=C(C(=O)O)N2C(=O)[C@@H](NC(=O)C(N=O)c3csc(N)n3)[C@H]2SC1 (some centres undefined)	–	inactive	6.56	16.7	inactive	inactive	inactive	inactive	inactive	inactive	inactive	inactive	inactive	inactive	inactive	inactive	–	–
CC1(C)C(/C=C/C=C/C=C/C=C2\N(CCCCS(=O)(=O)O)c3ccc4ccccc4c3C2(C)C)=[N+](CCCCS(=O)(=O)[O-])c2ccc3ccccc3c21	31600 nM (active)	28700 nM (active)	2.34	4.13	inactive	inactive	inactive	inactive	inactive	inactive	inactive	inactive	inactive	inactive	inactive	inactive	–	–
COc1cc2c(C)c3c4c(cc(OC)c(OC)c4c2cc1OC)CCN3C	25100 nM (active)	–	–	–	–	–	–	–	–	–	–	–	–	–	–	–	–	–
COC(=O)CCC(C)C1CCC2C3C(C[C@H](O)C12C)C1(C)CC[C@@H](O)CC1C[C@H]3O (some centres undefined)	inactive	–	–	–	–	–	–	–	–	–	–	–	–	–	–	–	–	–
OC[C@H]1O[C@@H](OC[C@H]2O[C@@H](O)[C@H](O)[C@@H](O)[C@@H]2O)[C@H](O)[C@@H](O)[C@@H]1O	inactive	–	–	–	–	–	–	–	–	–	–	–	–	–	–	–	–	–
O=C(/C=C/c1ccc(O)cc1)c1cccs1	inactive	–	–	–	–	–	–	–	–	–	–	–	–	–	–	–	–	–
NC(=O)CCC1NC(=O)C(Cc2ccccc2)NC(=O)C(Cc2ccc(O)cc2)NC(=O)CCSSCC(C(=O)N2CCCC2C(=O)NC(CCCN=C(N)N)C(=O)NCC(N)=O)NC(=O)C(CC(N)=O)NC1=O (centres undefined)	–	inactive	9.46	7.06	inactive	inactive	inactive	inactive	inactive	inactive	inactive	inactive	inactive	inactive	inactive	inactive	–	–
